From PubChem BioAssay AID1276 (Columbia University Molecular Screening Center, 2008) come the findings set out here.

Out of some 190,000 compounds screened, about 2,000 (1.1%) were called active.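 Rule for the calls: active = activation above a set limit, based on mean plus 3 SD of controls (cut at about 140% in these data); inconclusive = one replicate above the limit, the other below; inactive = the rest.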 The full list was thinned out, with actives kept by preference.

The nature of this test: APP 5'UTR reporter signal increase – luciferase, SH-SY5Y cells, primary screen (AID 1276). The settings on record: SH-SY5Y APP 5'UTR luciferase reporter, luminescence; at 2 µM; hits give high values; zero percent = DMSO vehicle wells. (In general: A reporter such as luciferase makes a cellular process visible.)
Turning to `CCC(C)NC(=O)Cn1nc(C(F)(F)F)c2c1CCC2` (stereo unspecified), the activation is -3.33% (inactive).

Take `O=C(O)CSCc1nc2ccccc2s1`: the activation is -3.48% (inactive).

Turning to `CCC(=O)N(Cc1cc2ccccc2[nH]c1=O)c1ccc(OC)cc1`, the activation is -4.49% (inactive).

Consider `COc1cccc(/C=C/c2ccc3ccccc3n2)c1OC(C)=O`, for which the activation is 131% (inactive).

Consider `c1ccc(C2=Nc3cccc4cccc(c34)N2)cc1`, for which the activation was -8.18% (inactive).

For the compound `Cc1ccc(NC(=O)Nc2ccc3oc(C)nc3c2)cc1`, the activation is 145% (active).

`COc1ccc(-n2ncc3c(N4CCc5ccccc54)ncnc32)cc1`: the activation was 204% (active).

For the compound `NC1=NN(c2cccc(C(=O)O)c2)C(=O)C1`, the activation is 135% (active).

As to `O=C(c1cccc(C(=O)N2CCc3ccccc32)n1)N1CCc2ccccc21`, the activation is -32.2% (inactive).

Take `COc1cc(OC)c(-n2cc(-c3ccc(Cl)cc3)[nH]c2=O)cc1Cl`: the activation was -7.27% (inactive).

For `CCOc1ccc(Nc2nc(Cl)nc(N3CCN(c4ccc(OC)cc4)CC3)n2)cc1`, the activation is -9.55% (inactive).

With `CCOc1ccccc1N1CCN(C(=S)Nc2ccc(S(N)(=O)=O)cc2)CC1`, the activation is 11.8% (inactive).

For the compound `COc1ccc(C)cc1NC(=O)CSc1nc(SC)ns1`, the activation is -17.1% (inactive).

As for `O=[N+]([O-])c1cc(Br)c(O)c(/C=N/Nc2nc3ccccc3s2)c1`, the activation is 12.5% (inactive).

Regarding `Cc1ccc(C(=O)Nc2cccc3ncccc23)cc1[N+](=O)[O-]`, the activation is -2.5% (inactive).

In the case of `O=C(Nc1ccc(Cl)cn1)c1ccc2c(c1)OCCO2`, the activation was 199% (active).

On to `Cc1nn(-c2ccccc2)c2c1C(c1cccc([N+](=O)[O-])c1)N(c1ccccc1)C(=O)N2` (stereo unspecified), for which the activation was 11.7% (inactive).

Consider `N/C(=N\OC(=O)c1ccc([N+](=O)[O-])cc1)c1ccccn1`, for which the activation was 149% (active).

As for `CCN1CCC(=NNC(=O)c2ccc(C)c([N+](=O)[O-])c2)CC1`, the activation is -0.15% (inactive).

For the compound `Cc1ccc2nsnc2c1S(=O)(=O)N1CCCC1C(=O)O` (stereo unspecified), the activation is -2.44% (inactive).

For the compound `CC(C)c1nc(-c2ccccn2)no1`, the activation was 7.91% (inactive).

Consider `O=C(CN1CCN(c2ccccn2)CC1)N1CCc2ccccc21`, for which the activation is 30.9% (inactive).

On to `OCC1(Cc2ccccc2)CCN(Cc2cc3ccccc3o2)CC1`, for which the activation was -8.13% (inactive).

In the case of `Cc1ccc(CN(Cc2cccnc2)C(=S)Nc2cc(Cl)ccc2C)cc1`, the activation is 2.52% (inactive).

`c1cnc(Nc2nc(-c3ccc4ccccc4c3)cs2)nc1`: the activation is 29.6% (inactive).

`COc1cccc(-c2nc(S(=O)(=O)c3ccccc3)c(N3CCOCC3)o2)c1`: the activation was 10.7% (inactive).

With `CC[n+]1c(C)n(-c2ccccc2)c2ccc(NC(C)=O)cc21`, the activation was 19.1% (inactive).

On to `O=C(Nc1ccn(Cc2ccccc2)n1)c1cccc(F)c1`, for which the activation is 197% (active).

As to `Cc1ccc(NC(=O)c2cc(-c3ccc(C)o3)nc3ccccc23)nc1`, the activation was -0.92% (inactive).

As for `CCOc1nc(-c2ccc(OC)cc2)ccc1-c1noc(-c2cc(OC)c(OC)c(OC)c2)n1`, the activation is -12.3% (inactive).

With `Cc1cccc(/C(N)=N/OC(=O)c2ccccc2Cl)c1`, the activation is 206% (active).

With `COc1ccc(CN(C)C(C)C(=O)NC2CCCc3ccccc32)cc1` (stereo unspecified), the activation is 9.96% (inactive).

As to `O=C1CCCc2c1nc(-c1cccc(Cl)c1)n2O`, the activation was -94.3% (inactive).

Take `O=c1c2c(nc3nc[nH]n13)CCC2`: the activation is 3.94% (inactive).

In the case of `CC(=O)c1ccc(-c2nnc(CCC(=O)N(C)Cc3cnc4ccccn34)o2)s1`, the activation is -5.43% (inactive).

Regarding `C=CCn1c(CCNC(=O)c2cccs2)n[nH]c1=S`, the activation was -1.77% (inactive).

As to `COc1c(C=O)c(CCN(C)C(=O)c2ccc(F)cc2)cc2c1OCO2`, the activation was 0.6% (inactive).

Take `C/C(=C\C(=O)c1ccc(Br)cc1)N1CCCCC1`: the activation was -20.4% (inactive).

With `COc1ccc(OCCNS(=O)(=O)Cc2ccccc2)cc1`, the activation is 8.23% (inactive).

With `NS(=O)(=O)c1ccc(Nc2nc(-c3ccccc3)cs2)cc1`, the activation is 52.2% (inactive).

In the case of `O=C(Nc1ccc2c(c1)OCCO2)C1CCCN(c2ncccn2)C1` (stereo unspecified), the activation was 159% (active).

For `COc1ccc(OC)c(Nc2nc(-c3ccc(O)c(O)c3)cs2)c1`, the activation was -40.2% (inactive).

Take `CCOc1ccc2nc(C(=O)N3CCCC(C)C3)sc2c1` (stereo unspecified): the activation was 158% (active).

Regarding `COc1ccc(-c2nn3c(-c4ccccc4)nnc3s2)cc1OC`, the activation is 12.1% (inactive).

`O=[N+]([O-])c1cccc(Nc2c3ccccc3nc3ccccc23)c1`: the activation is -0.09% (inactive).

For `COc1ccccc1NC(=O)c1ccc(C)s1`, the activation was 141% (active).

In the case of `CCOc1ccc2nc(Nc3nc4ccc(NC(C)=O)cc4s3)sc2c1`, the activation was -5.77% (inactive).

With `CC(=O)n1cc([C@H]2C=C(C(=O)N3CCOCC3)O[C@@H](OCc3ccc(CO)cc3)C2)c2ccccc21`, the activation was 3.91% (inactive).

For the compound `CCc1ccc(-c2cc(C(=O)NN3CCN(C)CC3)c3ccccc3n2)cc1`, the activation is 47.9% (inactive).

For the compound `O=C(O)c1cccc(N2C(=O)Nc3ccccc3N2O)c1`, the activation is 27.8% (inactive).

Turning to `C(=N\Nc1ccc2ccccc2n1)/c1ccc2c(c1)OCO2`, the activation is 227% (active).

Turning to `CCN1CCC2(CCN(Cc3cn[nH]c3-c3ccc(OC)c(F)c3)C2)C1` (stereo unspecified), the activation was -14.3% (inactive).

For the compound `COc1ccc(-c2csc(NC(=O)CCCc3cccs3)n2)cc1`, the activation was -2.07% (inactive).

With `COc1ccc(-c2nc(-c3ccccc3)no2)c(OC)c1`, the activation is 139% (active).

Consider `O=C(NC1CC1)C1CCCN(C(=O)NC2CCCCC2)C1` (stereo unspecified), for which the activation was 18.2% (inactive).

On to `CC1CCCC(C)N1/N=C/c1ccccc1OC(F)F` (stereo unspecified), for which the activation was 5.03% (inactive).

Regarding `O=C(Nc1ccc(Cl)cn1)Nc1cccs1`, the activation is 25.6% (inactive).

On to `COc1ccc(S(=O)(=O)N(C)C)cc1NC(=O)CSc1ncccn1`, for which the activation was -3.15% (inactive).

`N/C(=N\OC(=O)Cc1ccc([N+](=O)[O-])cc1)c1ccccn1`: the activation was 60.6% (inactive).

On to `CC(=O)Nc1ccc(-c2csc(NC(=O)Nc3ccccc3)n2)cc1`, for which the activation is -14.7% (inactive).

`CCCCN(C(=O)COc1ccc(NC(C)=O)cc1)C1CCS(=O)(=O)C1` (stereo unspecified): the activation was 6.89% (inactive).

`CCCCSc1nc2ccccc2[nH]1`: the activation was 27.4% (inactive).

For the compound `O=C(c1cccc(N2CCCC2=O)c1)N1CCOCC1`, the activation was 10.7% (inactive).

Consider `O=C(O)Cc1sc(-c2ccc(C(=O)O)cc2)nc1-c1ccccc1`, for which the activation is 19.5% (inactive).

Turning to `c1ccc(-n2ncc3c(N4CCCC4)ncnc32)cc1`, the activation was 160% (active).

On to `CNc1nc(Nc2ccc(C)c(Cl)c2)nc(N)c1[N+](=O)[O-]`, for which the activation is 153% (active).
